Source: PubChem (National Center for Advancing Translational Sciences (NCATS))
PLK1 PBD inh: PLK1 (human) polo-box domain binding inhibition; Plk1 PBD binding of FITC phosphopeptide, fluorescence polarization; Potency, µM, inactives show max response, negative = inhibition, most hits filed as inhibitors; 2.8% of 360,000 active; P53350; further: potency means the concentration at half of the fitted maximal effect; series mostly up to about 57 µM; on the % scale 0 is the no-effect control and ±100 the full control effect; nearly all actives have a fitted effect of over 65% in size
BAZ2B inh: BAZ2B (human) inhibition. Q9UIF8. AlphaScreen BAZ2B-H3K14Ac peptide displacement. Potency, µM (titrated, usually from 114 µM), for inactives: top-dose activity change, negative = inhibition, most hits filed as inhibitors. 4.4% of 360,000 active; further: potency means the concentration at half of the fitted maximal effect; on the % scale 0 is the no-effect control and ±100 the full control effect; nearly all actives have a fitted effect of over 60% in size
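BAZ2B (50 nM) with biotin-H3(5-23)K14Ac peptide (50 nM) in PBS pH 7.4, 0.01% Tween-20, preformed 30 min, then compound 30 min at room temperature; top concentration 110uM. AlphaScreen streptavidin donor/nickel chelate acceptor beads (10 ug/mL final), 20 min dark, signal read.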
JMJD2A Tudor inh: inhibitors of human JMJD2A Tudor domain | Potency, µM (highest dose often 114 µM), inactives show at the top dose activity change, negative = inhibition, actives largely listed as inhibitors | O75164 | 4.4% of 390,000 active | AID 504339 | AlphaScreen JMJD2A-Tudor / H3K4me3 peptide binding; further: potency means the concentration at half of the fitted maximal effect; on the % scale 0 is the no-effect control and ±100 the full control effect; nearly all actives have a fitted effect of over 50% in size
Target sequence (O75164 whole entry, looked up, the tested form may be a part): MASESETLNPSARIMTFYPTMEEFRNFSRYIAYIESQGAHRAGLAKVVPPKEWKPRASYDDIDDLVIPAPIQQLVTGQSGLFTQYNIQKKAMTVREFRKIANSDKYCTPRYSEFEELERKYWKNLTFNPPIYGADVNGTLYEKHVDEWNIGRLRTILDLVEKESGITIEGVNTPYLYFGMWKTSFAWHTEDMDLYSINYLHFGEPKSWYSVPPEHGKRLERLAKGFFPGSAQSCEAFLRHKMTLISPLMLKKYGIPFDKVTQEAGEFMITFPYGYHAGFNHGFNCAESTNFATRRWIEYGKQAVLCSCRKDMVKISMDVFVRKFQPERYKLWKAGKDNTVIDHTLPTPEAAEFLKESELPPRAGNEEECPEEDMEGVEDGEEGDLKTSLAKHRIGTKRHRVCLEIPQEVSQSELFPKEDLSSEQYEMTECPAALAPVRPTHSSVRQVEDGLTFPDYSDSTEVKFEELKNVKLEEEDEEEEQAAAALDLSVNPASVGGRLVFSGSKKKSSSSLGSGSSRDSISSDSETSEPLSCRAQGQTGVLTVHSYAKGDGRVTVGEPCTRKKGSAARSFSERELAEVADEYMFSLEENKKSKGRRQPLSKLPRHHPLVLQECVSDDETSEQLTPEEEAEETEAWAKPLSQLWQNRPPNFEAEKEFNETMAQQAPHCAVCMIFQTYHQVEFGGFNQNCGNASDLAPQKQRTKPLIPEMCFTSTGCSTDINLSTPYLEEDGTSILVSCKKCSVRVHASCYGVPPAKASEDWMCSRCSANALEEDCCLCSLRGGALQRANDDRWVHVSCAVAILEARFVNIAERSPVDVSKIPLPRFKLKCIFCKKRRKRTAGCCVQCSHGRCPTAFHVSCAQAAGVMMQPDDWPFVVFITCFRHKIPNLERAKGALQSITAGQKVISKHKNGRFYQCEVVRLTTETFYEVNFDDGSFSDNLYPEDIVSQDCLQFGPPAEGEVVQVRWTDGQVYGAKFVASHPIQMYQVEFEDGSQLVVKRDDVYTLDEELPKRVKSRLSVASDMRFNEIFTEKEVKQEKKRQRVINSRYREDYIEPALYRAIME
G9a block: blocks human histone lysine methyltransferase G9a; Q96KQ7; G9a H3K9 monomethylation, AlphaScreen, 2 h; 8.8% of 350,000 active; Potency, µM (doses to about 102 µM), without a hit: at the top dose activity, negative = inhibition, actives largely listed as inhibitors; further: potency means the concentration at half of the fitted maximal effect; on the % scale 0 is the no-effect control and ±100 the full control effect; nearly all actives have a fitted effect of over 75% in size
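Compounds were preincubated with 20 nM G9a for 15 min, after which biotinylated H3K9 peptide (500 nM) and SAM (20 uM) started a 2 h room-temperature reaction. Monomethylated product was quantified by antibody-based AlphaScreen chemiluminescence.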
HP1b binding inh: inhibitors of HP1-beta chromodomain binding to methylated histone tails | 0.56% of 390,000 active | AID 540317 | Potency, µM (doses to about 114 µM), for the others: at the top dose activity change, negative = inhibition, most hits filed as inhibitors | AlphaScreen HP1-beta / biotin-H3K9me3 peptide binding | P83916; further: potency means the concentration at half of the fitted maximal effect; nearly all actives have a fitted effect of over 70% in size
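AlphaScreen: HP1-beta (50 nM) preformed 30 min with biotin-H3(1-18)K9me3 peptide (50 nM) in PBS pH 7.4, 0.01% Tween-20. Compound added for 30 min at RT, then streptavidin donor/nickel chelate acceptor beads (10 ug/mL) for 30 min.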
PI5P4Ka inh: inhibitors of human PI5P4K alpha. P48426. PI5P4Kalpha enzyme, ADP-Glo luminescence, 60 min; stronger effect = lower value. max response, %. 1.2% of 330,000 active. AID 652105; active means max response of -50% or lower; inconclusive means between -30% and -50%; inactive means -30% or higher; further: value at the top dose of about 77 µM; on the % scale 0 is the no-effect control and ±100 the full control effect
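Controls without substrate or without enzyme flank wells where PI5P4Kalpha converts substrate using 5 microM ATP (final). Incubation lasts 60 minutes at room temperature; ADP formed is read by ADP-Glo luminescence.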
Numbers without * were called inactive; ? = inconclusive; · = not tested or not shown; [ ] = remark or other dose. Most compounds without a hit are left out; they make up all but 12% or so of the library. Unless noted, the call rests on the fitted dose curve; in most records, active means well fitted curve in the direction sought with a large enough effect; inconclusive means small, poorly fitted or top-dose-only effect, or another doubt; inactive means no such curve, though single readings can be large; an effect the other way counts as inactive or inconclusive.

SMILES	PLK1 PBD inh	BAZ2B inh	JMJD2A Tudor inh	G9a block	HP1b binding inh	PI5P4Ka inh
O=C(NCCc1ccccc1)c1nn(-c2ccc(F)cc2)nc1CO	·	2.8%	-29.2%	15.4%[59 µM]	45.5%	·
Cc1ccc(NC(=O)C(=O)NNC(=O)c2cccs2)cc1	2.1%	-24.0%	-8.8%	3.98µM*	38.4%	-4.2
O=C(N/N=C/C=C/c1ccccc1[N+](=O)[O-])c1cc(-c2ccccc2)n[nH]1	-13.8%	?	-34.0%	?	28.6%	-11.1
CCOC(=O)c1c(NC(=O)c2nc(SCC)ncc2Cl)sc2c1CCCC2	·	-3.2%	-16.3%	6.5%[59 µM]	26.0%	·
CCCCn1c(N)c(N(CC(C)C)C(=O)C2=NN(c3cc(C)ccc3C)C(=O)CC2)c(=O)[nH]c1=O	-9.6%	9.9%	-17.2%	?	27.8%	-15.6
COc1ccccc1CNC(=O)N/C=C/c1ccc(Cl)cc1	?	-13.2%	-35.1%	31.6µM*	-15.4%	0.9
CCOc1ccc(CCNC(=O)c2sc3nc4n(c(=O)c3c2C)CCCC4)cc1	·	-7.3%	-19.4%	-6.0%[59 µM]	3.8%	·
Cc1ccc2nc(/C(C#N)=C\c3ccc(N4CCOCC4)o3)[nH]c2c1	68.9%	?	-26.4%	10µM*	-3.1%	-24.2
CCOc1ccccc1CN(CCc1ccc2c(c1)OCO2)Cc1ccccn1	-4.9%	35.5µM*	3.16µM*	5.01µM*	?	-8.3
COc1ccc(-c2csc(Nc3ncccc3C)n2)cc1	-5.1%	-9.3%	?	17.8µM*	-1.6%	10.8
CSc1ncc(-c2ccc(Cl)cc2)[nH]1	-3.5%	?	-21.0%	39.8µM*	2.5%	-3.1
Cc1ccc(S(=O)(=O)N2CCC(C(=O)C3C(=O)CCCC3=O)CC2)cc1	-5.6%	-37.6%	-12.1%	-40.8%	34.5%	5.3
CCC(CC)C(=O)Nc1cccc(/C(C)=N/NC(=O)c2ccccc2Cl)c1	26.7µM*	-1.6%	-12.2%[11.4 µM]	-0.7%[12.7 µM]	-15.6%	7.8
COC(=O)c1cc(NS(=O)(=O)c2ccc(NCc3cccnc3)c(N)c2)cc(C(=O)OC)c1	2.6%	-9.8%	-7.1%	35.5µM*	36.5%	12.5
CCCCCOC(=O)Nc1ccc(S(=O)(=O)Nn2cnnc2)cc1	?	-2.1%	89.1µM*	9.6%[59 µM]	-1.5%	·
O=c1oc2cc([N+](=O)[O-])ccc2nc1/C=C(\O)c1cccc(Br)c1	-11.3%	?	?	20µM*	14.1%	1.1
Brc1ccc(-c2ccc(C3Nc4cccc5cccc(c45)N3)o2)cc1	·	-30.5%	·	-24.8%[0.501 µM]	·	·
COc1ccc(-c2sc(Nc3ccccc3)n[n+]2-c2ccc(F)cc2)c(C)c1C	3.8%	?	?	?	-3.0%	-16.3
CC1CCCC(NC(=O)Cn2cc(C(F)(F)F)cc(Cl)c2=O)C1C (centres undefined)	-10.9%	11.3%	-22.3%	?	31.9%	6.1
c1ccc2c(c1)nc(Nc1ccc(N3CCCCC3)cc1)c1nncn12	-5.3%	28.2µM*	44.7µM*	15.8µM*	?	0.9
CCCCc1nn2c(=O)cc(COC(=O)c3ccccc3C)nc2s1	·	-8.0%	-9.7%	11.2%[59 µM]	17.8%	·
Cc1cccc(Nc2cc(C)nc3ccccc23)c1	4.8%	-6.4%	-10.3%	·	39.8%	0.3
CCCCC(=O)Nc1c(C(=O)N2CCN(c3ccccc3)CC2)oc2ccccc12	·	-16.0%	-23.5%	-40.7%[59 µM]	21.2%	·
O=C(CNc1ccccc1)c1ccc([N+](=O)[O-])cc1	?	?	-33.3%	4.47µM*	-16.8%	-18.3
Cc1ccc(Nc2nnc(SCC(=O)N(C)C3CCS(=O)(=O)C3)s2)cc1 (centres undefined)	-2.9%	-3.1%	-14.0%	?	18.1%	3.3
SMILES	PLK1 PBD inh	BAZ2B inh	JMJD2A Tudor inh	G9a block	HP1b binding inh	PI5P4Ka inh
Cc1cc(/C=N/n2cnnc2)c(C)n1-c1ccc(OCc2ccccc2F)cc1	-2.7%	?	56.2µM*	?	?	·
COc1ccc2[nH]cc(CCO)c2c1	·	·	·	29.4%[59 µM]	·	·
FC(F)(F)c1cccc(NC(=S)Nc2ccc(Cl)c(Cl)c2)c1	-4.1%	7.2%	3.5%	·	31.2%	12.3
Cc1ccc(NS(=O)(=O)c2ccc(C(=O)NCCCN3CCCC3=O)cc2)cc1	-6.9%	5.1%	-13.1%	10.0%[0.501 µM]	18.7%	5.7
CCCNC(=O)c1csc(Nc2cccc3ccccc23)n1	-5.8%	?	-32.8%	16.1%[0.501 µM]	-5.3%	0.1
O=C(/C=C/c1ccco1)Nc1ccc(Cl)c(-c2nc3cc(Cl)ccc3o2)c1	·	-12.8%	-13.1%	-32.6%[59 µM]	22.2%	·
COc1cc(NC(=O)c2ccc3c(c2)OCO3)ccc1NC(=O)C(C)C	29.9µM*	-1.1%	79.4µM*	-5.7%	?	-4.9
Cc1ccc(NC(=O)COC(=O)CCC2CCCC2)c(Br)c1	0.6%	186.0%	155.3%	74.9%[12.7 µM]	210.8%	0.3
CCC(CC)C(=O)Nc1cc(OC)c(OC)cc1C(=O)O	18.9µM*	-29.2%	-28.2%[11.4 µM]	-26.0%[59 µM]	5.2%	?
O=C(NCCc1nnc2ccc(N3CCCC3)nn12)c1ccccc1	-1.0%	·	-11.6%	·	35.2%	0.5
C=CCn1c(-c2ccc(Cl)cc2)cnc1SC(C)C(N)=O (centres undefined)	-12.6%	?	-32.9%	10µM*	19.9%	3.3
COC(=O)c1cc(=O)nc2sc(-c3ccc(F)cc3)nn12	6.7µM*	4.9%	-35.3%	3.98µM*	?	·
CC1(C)OC(=O)C2(Cc3c(F)cccc3N3CCCC32)C(=O)O1 (centres undefined)	·	·	-24.0%	·	34.0%	·
CCOc1ccccc1N(CC(=O)NC1CCCCC1)S(=O)(=O)c1ccccc1	-4.6%	-0.8%	-9.0%	25.1µM*	8.5%	5.8
O=C(O)c1ccc(NC(=O)c2ccc3c(c2)C(=O)N(c2ccccc2)C3=O)cc1	-2.0%	-20.4%	-22.1%	0.2%	19.6%	1.1
Cc1ccc(C(C(=O)Nc2ccc3c(c2)OCO3)N(C)C(=O)Cc2c[nH]c3ccccc23)cc1 (centres undefined)	-10.5%	?	?	39.8µM*	-15.2%	3.3
CC(C)(C)C1CCC(=NNc2ccc(S(N)(=O)=O)cc2[N+](=O)[O-])CC1 (centres undefined)	-2.9%	?	?	25.1µM*	-6.5%	-9.2
O=C(CN1c2ccccc2Sc2ccccc21)NNC(=S)Nc1ccc(Cl)cc1	-13.2%	?	?	28.2µM*	?	-14.8
Cc1nc2ccccn2c(=O)c1NC(=O)c1ccccc1Cl	·	7.5%	-17.9%	-10.4%[59 µM]	29.6%[57 µM]	·
CCOc1ccc(C(=O)Nc2ccc3nc(SCC(=O)N(C)c4ccccc4)sc3c2)cc1	·	-6.6%	-22.5%	-4.4%[59 µM]	12.1%	·
CCOC(=O)C1=C(C)NC(C)=C(C(=O)OCC)C1c1c(F)c(F)c(F)c(F)c1F	·	·	·	37.0%[59 µM]	·	·
